Screens: PubChem, Sanford-Burnham Center for Chemical Genomics
Compounds with a hit are over-represented: about 2.7% of the library has one in this group of screens.
NadD block – NadD (S. aureus) enzyme inhibition. purified NadD enzyme, colorimetric absorbance read-out. inhibition, % at 20 µM. actives 0.78% (n = 360,000); in the data active = inhibition above about 26%
TAG inh – triacylglycerol accumulation inhibition | H9c2 cells, Nile Red lipid (TAG) fluorescence; cells loaded with 200 µM oleic acid | inhibition, % at 12.5 µM | actives 0.66% (n = 230,000) | AID 651582;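 active = pattern-corrected inhibition of lipid staining of at least 50% with the nuclear-stain viability signal not falling by more than 50%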
aDG glyco act – increases alpha dystroglycan glycosylation. Pro5-aDG cells, alpha-DG glycosylation AlphaScreen (IIH6); 0% Pro5, 100% B10-LARGE cell signal. activation, % at 10 µM. actives 0.22% (n = 360,000);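 active = activation of at least 8% versus controls, or a plate z-score of at least 8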;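 note: Pro5 are CHO cells carrying HIG-tagged alpha-DG that lacks glycosylation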
MPTP inh – inhibitors of mitochondrial permeability transition pore. isolated mouse mitochondria, Ca2+ swelling absorbance, 30 min. inhibition, % at 10 µM. actives 1.4% (n = 360,000);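 active = inhibition of 50% or more, scaled per plate between neutral and stimulator controls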
A number is an active result; - = inactive; . = no result shown; ! = repeats disagree.

SMILES	NadD block	TAG inh	aDG glyco act	MPTP inh
Cc1ccc(-c2csc(Nc3ccc(C(=O)O)cc3)[n+]2Cc2ccccc2)cc1	44	-	-	-
O=C(O)c1cccc(S(=O)(=O)Nc2ccc([N+](=O)[O-])cc2O)c1	-	-	-	-
COc1ccc(C2NC(=S)NC3=C2CCCC3=C2SCCS2)cc1 (configuration not stated)	61	-	-	-
S=C(NCC1COc2ccccc2O1)Nc1ccccc1 (configuration not stated)	-	-	-	-
CCCCOCCCNC(=S)Nc1ccc(S(=O)(=O)N2CCOCC2)cc1	-	-	-	-
Cc1ccc2nc3c(c(Nc4ccc(O)cc4)c2c1)CCC3	-	.	-	-
COc1ccc(S(=O)(=O)N(C)C[C@H]2Oc3c(NC(=O)Nc4ccc(C(F)(F)F)cc4)cccc3C(=O)N([C@H](C)CO)C[C@@H]2C)cc1	-	56.5	-	-
O=C1N=C(N2CCC(Cc3ccccc3)CC2)S/C1=C/c1cn[nH]c1-c1ccccc1	41.2	-	-	-
Cc1[nH]n(C(N)=S)c(=O)c1N=Nc1cc(-c2ccc(Br)cc2)[nH]n1	42.6	.	-	-
CN1C(=O)C(CC#N)(C2(CC#N)C(=O)N(C)c3ccccc32)c2ccccc21 (configuration not stated)	-	-	-	-
COc1cc(NS(=O)(=O)c2ccc(NC(=O)/C(=C\c3ccccc3OC)NC(=O)c3ccccc3)cc2)nc(OC)n1	30.7	.	-	-
O=[N+]([O-])c1ccc(N2CCN(c3ccccc3)CC2)nc1	-	.	-	-
CCCCCNC(=O)C(c1ccc(C(F)(F)F)cc1)n1c(=O)c(-c2ccco2)nc2ccccc21 (configuration not stated)	.	.	-	-
NC(=S)n1[nH]c(-c2ccc([N+](=O)[O-])cc2)c(N=Nc2ccccc2[N+](=O)[O-])c1=O	64	-	-	-
CCCCCCCc1nc2sc3c(c2c(=O)n1N)CC(C)(C)OC3	-	-	-	-
O=C(COC(=O)Cn1nnc(-c2ccccc2)n1)Nc1cc(F)ccc1F	-	-	-	-
COc1cc(OC)c2cc(C(=O)N/N=C/c3cccc(OC)c3O)[nH]c2c1	-	55	-	-
Cc1cc(C)cc(NC(=S)N2CCC(NC(=O)C3CC3)CC2)c1	-	.	-	-
Cc1cc(=O)n2[nH]c(N)c(N=Nc3ccccc3)c2n1	-	.	-	-
COC(=O)c1ccccc1NC1=C/C(=N\S(=O)(=O)c2ccc(C(=O)O)cc2)c2ccccc2C1=O	47.2	.	-	-
COc1ccc(C(=O)Nc2nnc(CC(=O)N/N=C/c3ccc(O)cc3O)s2)cc1	33.8	.	-	-
Cc1ccc(C)c(C(=O)CSc2nc(N)cc(=O)[nH]2)c1	-	.	-	-
O=C(Nc1ccc2oc(-c3cccnc3)nc2c1)c1ccc([N+](=O)[O-])o1	-	74.7	-	-
O=C(C[C@H]1C/C=C\CC[C@H](Cc2ccc(F)cc2)C(=O)OC[C@@H](Cc2c[nH]c3ccccc23)NC1=O)NCCO	-	-	-	-
Cc1ccc2c(c1)Oc1ccc(NC(=O)CCl)cc1C(=O)N2	-	56	-	-
SMILES	NadD block	TAG inh	aDG glyco act	MPTP inh
O=C(Nc1nnc(CC2=CCCCC2)s1)c1cccs1	-	-	-	-
O=C(CSc1nc2ccc(NC(=O)c3ccccc3C(=O)O)cc2s1)Nc1ccc(F)c([N+](=O)[O-])c1	-	.	-	-
CC1CCc2c(sc3nc(C(C)(C)C)nc(N4CCN(C(=O)CCl)CC4)c23)C1 (configuration not stated)	-	91.4	-	-
Cc1ccc(C)c(S(=O)(=O)Nc2cc(SCC(=O)O)c(O)c3ccccc23)c1	-	.	8.5	-
O=C(c1ccco1)[C@@H]1[C@@H]2C(=O)N(c3ccc(Br)cc3)C(=O)[C@@H]2C2c3ccccc3C=CN21 (some centres not stated)	32.1	.	-	-
Cc1cc(C)cc(C(O)c2ncc(-c3ccc(C(F)(F)F)cc3)[nH]2)c1 (configuration not stated)	-	-	-	-
CCN(CC)CC(=O)Nc1ccc(-c2nc3cc(NC(=O)CN(CC)CC)ccc3o2)cc1	-	-	-	-
CCCCCc1cc(=O)oc2c(C(CCN3CCCCC3)c3ccc4c(c3)OCO4)c(OC)cc(OC)c12 (configuration not stated)	-	106.5	-	-
CSc1ncnc2c1ncn2CCCN1CCN(Cc2c(C)cc(C)cc2C)CC1	-	-	-	-
CC1(C)CC(=O)C=C(C#CC2(O)CCCCC2)C1	-	56.5	-	-
O=C(Nc1ccc(Br)cc1)c1cccc(S(=O)(=O)Nc2ccccn2)c1	-	-	-	-
CCCN(C(=O)CSc1ncccn1)C1CCS(=O)(=O)C1 (configuration not stated)	-	-	-	-
CCOc1ccc(S(=O)(=O)Nc2cc(SCC(=O)O)c(O)c3ccccc23)cc1	-	.	3.9	-
COc1ccc(CNc2ccc([N+](=O)[O-])cc2C)cc1	-	-	-	-
COc1ccc(S(=O)(=O)N2CCCCCC2)cc1NC(=O)CCCOc1ccccc1	-	-	-	-
COc1cc(/C=N/Nc2cccc(C)c2)cc(Br)c1O	26.0	-	-	-
Cc1[nH]c2ccccc2c1/C=N/Nc1ccc([N+](=O)[O-])cc1S(=O)(=O)Nc1ccc(Cl)cc1	37.9	.	-	-
Cc1ccc(N2CCN(C3=NC(=O)/C(=C\c4cn[nH]c4-c4ccccc4)S3)CC2)cc1	42.3	.	-	-
Cc1c(C(C)C)c(=O)n(-c2ccc(S(=O)(=O)NC3CCCCC3)cc2)n1C	-	.	-	-
Clc1ccc(COn2c(-c3ccc(Cl)cc3)nc3ccccc32)cc1	-	.	-	-
CCC1CCCCN1S(=O)(=O)c1ccc(C(=O)Nc2nnc(-c3ccccc3Cl)o2)cc1 (configuration not stated)	42.5	-	-	-
CC1=C(C(=O)N(C)C)CC(CC(=O)NCc2cccc3ccccc23)C(=O)N1CCC1=CCCCC1 (configuration not stated)	-	-	-	-
CCOC(=O)C(C(=O)OCC)C(C(=O)OCC)N1CCOCC1 (configuration not stated)	-	98.6	-	-
COc1cccc2sc(Nc3nc(-c4ccccn4)cs3)nc12	34.8	-	-	-
O=C1c2ccc3c4c(ccc(c24)C(=O)N1CCCCO)C(=O)N(CCCCO)C3=O	-	73.1	-	-
SMILES	NadD block	TAG inh	aDG glyco act	MPTP inh
CSC(=S)NN=C(C)c1cccc(C)n1	-	55.4	-	-
O=c1c2c([N+](=O)[O-])cc([N+](=O)[O-])cc2sn1-c1ccc(Br)cc1	30.0	-	-	-
NS(=O)(=O)c1ccc(NC(=S)NC2CCCCC2)cc1	-	-	-	-
CN(Cc1ccc(F)cc1)C(=O)c1cc(COc2ccc(-n3cncn3)cc2)on1	-	-	-	-
O=c1c(Cl)c2oc3ccccc3nc-2c2ccccc12	-	-	6.1	-
O=c1c(Cl)c(Cl)cnn1Cc1nnc(-c2ccc(Cl)cc2)o1	-	60.9	-	-
